Experimental data as given in article PMC12136788.
Substitutions are numbered along the chain they refer to. Over roughly 5,800 sequences, “enrichment r” has its median near 0.54; the highest 2% begin near 16. Only a selection was taken, and the highest values are over-represented in it overall.

B1: chr3:44647099:44647200:+|3pUTR|ENSG00000186448|msi1|FALSE|unique (ssRNA)
RNA: GGGAGUUCUACAGUCCGACGAUCAUUUGUAUGUAAACUACAUAAAGAACUUUCCAAAUUUAACAGUAAUAAGUAAAUACAAUUAGAAAAUAAGCAAAAGACAGACAUUUCACUGAAGUAUAGAUAGCAAAUAAGCAAAUGAAACAACAGAGGAUUGAGCAUCA
B2: chr8:30843048:30843149:-|CDS|ENSG00000133863|unk|FALSE|unique (ssRNA)
RNA: GGGAGUUCUACAGUCCGACGAUCGGAUACUAUAAUUGCUUCCAGAAAGUCAGAUCAUCCAAUAAACGAAGCAACAAUUAGCAUAGAAAAUUCUAAAUUUAACAGUAAUUUGCUUGCACACCCAGAUAUUUGUUGUAUUAGUGACAACAGAGGAUUGAGCAUCA
B3: chr3:44647099:44647200:+|3pUTR|ENSG00000186448|msi1|total|mutant (ssRNA)
RNA: B1 RNA with U83C, A84C, U120C, A121C, U124C, A125C
B4: chr11:85958428:85958534:-|3pUTR|ENSG00000073921|unk|FALSE|unique (ssRNA)
RNA: GGGAGUUCUACAGUCCGACGAUCAGAAACAAUAACUGAAAUUAACUUUUCUUUUUUUAAAAAAAAUUAUAUUCAGUUUGCAGUAGACAUUCCUUAAGUAUUUGUAUUUAUUUAUGAUUAUCAAUUUUACAUAACAUUAAUAUUCAACAGAGGAUUGAGCAUCA
B5: chr8:30843048:30843149:-|CDS|ENSG00000133863|unk|total|mutant (ssRNA)
RNA: B2 RNA with U78C, A79C, U83C, A84C, U138C, A139C
B6: chrX:41141081:41141111:+|CDS|ENSG00000124486|msi1_unk|total|mutant (ssRNA)
RNA: GGGAGUUCUACAGUCCGACGAUCCACUCUUCAUACAGUGAAAAAGUACUUUCUUCCAAUAACCGAAAUGGUUCCACAGUUUUCCGAAAACUUAACUGAUGAAGAACUGAAAAAAGAAGCAAAGAAUGAAGCCAAAAAUGAUGCCAACAGAGGAUUGAGCAUCA
B7: chr12:125025615:125025697:+|3pUTR|ENSG00000184992|msi1_unk|FALSE|overlapping (ssRNA)
RNA: GGGAGUUCUACAGUCCGACGAUCGGACACAUUCCCAGAAGAGCGGAAAGAUCAUUGACGUGGAACUACACACGAAGUGUAAUUAGUGGGGGAAAAAAUAUUUUUUAAACAAAGGAUAUAACCAUAUUUAGUUGUACAGUAAGACAACAGAGGAUUGAGCAUCA
B8: ENSG00000067715:stop:overlap|stop_codon|ENSG00000067715|stop_codon|NA|stop_codon (ssRNA)
RNA: GGGAGUUCUACAGUCCGACGAUCAGGAGAAGUUUAUGAAUGAGUUGCAUAAAAUUCCAUUUCAAAGGAAAGAGAGUACCAAUUAGACAAGGGAAGAAGAUGAGAGACUGCCUGAACAGCAUCACUUUUGUAAACUGAGAGUUCCAACAGAGGAUUGAGCAUCA
B9: chr19:34227675:34227687:+|3pUTR|ENSG00000257103|msi1_unk|total|mutant (ssRNA)
RNA: GGGAGUUCUACAGUCCGACGAUCUUAAAACAUGAGCAUUAAAUAUAUUUGGAACCGCAGAAGGUUAAGUAAUUUCUUAUGUACCGUUAAACUAAAGCAGUACUUCAGUGGGACUUAACAAGUAUUUUUUCAUCACUGAAAGGUCAACAGAGGAUUGAGCAUCA
B10: chr11:214995:215097:+|3pUTR|ENSG00000177963|unk|total|mutant (ssRNA)
RNA: GGGAGUUCUACAGUCCGACGAUCCCUCCUUCCUACUGGUUCCGACUACACUUACAACAAGGAAAAUGCCCCUCGUGUGACCACCGAUUGAGAUUUAUACCACAUACCACACACCGCCACAGAAACAUCAUCUUGAAAUAAAGACAACAGAGGAUUGAGCAUCA
B11: chr5:157162449:157163658:-|CDS|ENSG00000170613|control|control|control (ssRNA)
RNA: GGGAGUUCUACAGUCCGACGAUCGGUCACAUCACAUGACAGAGAGGUAGAUAUCGUGGCUAAGAUGGUGGAGAAGCAAAACAUAGAGGCCAAAGUGGAGAAAGCCCAGGGUGGCCAGGAGCUGGAGAUGAUCAGUGGCACUAUCAACAGAGGAUUGAGCAUCA
B12: chr1:234405902:234406099:-|CDS|ENSG00000059588|control|control|control (ssRNA)
RNA: GGGAGUUCUACAGUCCGACGAUCCCUUAUAGUUGUGCUGCAGUGGUGUUUCAAUCACAAUUUUAGUGUUCGACUGUAUGCUUUAGUUGCUCUUAAGAAACUCUGGACUGUGUGUAAAGUGUUAAGUGUUGAAGAAUUUGAUGCCAACAGAGGAUUGAGCAUCA
B13: chr6:136278143:136278257:-|CDS|ENSG00000029363|unk|total|mutant (ssRNA)
RNA: GGGAGUUCUACAGUCCGACGAUCACAUCCGGUGAUAUUUGGCCUGGCCUUUCAGCUUAUGAUAACCGUCCCCGAUCACCCCACCGUCCUUCACCUAUUGCUACACCACCCCGUCAGAGUUCAUCUUGCUCUGAUGCUCCCAUGCAACAGAGGAUUGAGCAUCA
B14: chr1:15430058:15430159:+|3pUTR|ENSG00000142634|msi1|FALSE|unique (ssRNA)
RNA: GGGAGUUCUACAGUCCGACGAUCCCUGGAAGCUACGCGGACUUGCAGAGGUUUUAUUUUUUGGCCUUAGAAUCUGCAGAAAUUAGGAGGCACCGAGCCCAGCGCAGCAGCCUCGGACCCGGAUUGCGUUUGCCUUAGCGGAUACAACAGAGGAUUGAGCAUCA

These binders were tested against MSI1 full-length (mouse, UniProt Q61474 1-362) (assay: nsRBNS (natural sequence RNA bind-n-seq); RBNS binding buffer (assumed for nsRBNS): 25 mM Tris pH 7.5, 150 mM KCl, 3 mM MgCl2, 0.01% Triton X-100, 500 ug/ml BSA, 20 U/ml SUPERase-In, 4 C; UNK is unkempt and MSI1 is Musashi-1; names of the RNAs are library labels; protein concentration not given here; high values mean tight binding).
Sequence of MSI1 full-length (Q61474 whole entry): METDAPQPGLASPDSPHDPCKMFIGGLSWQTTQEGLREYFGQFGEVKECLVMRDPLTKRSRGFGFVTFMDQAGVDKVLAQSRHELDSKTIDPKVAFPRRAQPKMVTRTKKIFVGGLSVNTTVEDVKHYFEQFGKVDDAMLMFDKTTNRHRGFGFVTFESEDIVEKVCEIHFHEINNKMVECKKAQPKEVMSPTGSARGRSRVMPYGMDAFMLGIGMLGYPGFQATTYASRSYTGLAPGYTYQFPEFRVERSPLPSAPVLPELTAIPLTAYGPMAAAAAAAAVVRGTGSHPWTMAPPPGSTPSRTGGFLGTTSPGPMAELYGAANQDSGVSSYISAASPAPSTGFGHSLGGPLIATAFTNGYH
With B1 the binding signal was 129 enrichment R. Work on B2 yielded a binding signal of 29.7 enrichment R. In the case of B3, the binding signal is reported as 19.7 enrichment R. In the case of B4, the binding signal is reported as 4.67 enrichment R. B5 showed a binding signal of 1.28 enrichment R. Work on B6 yielded a binding signal of 0.267 enrichment R. With B7 the binding signal was 3.62 enrichment R. In the case of B8, the binding signal is reported as 0.457 enrichment R. In the case of B9, the binding signal is reported as 1.31 enrichment R. B10 gave a binding signal of 0.839 enrichment R. With B11 the binding signal was 0.709 enrichment R. Binder B12 has a binding signal of 0.964 enrichment R. In the case of B13, the binding signal is reported as 0.739 enrichment R. Work on B14 yielded a binding signal of 0.989 enrichment R.
